Where “and” joins values, the source holds several entries; their conditions need not be identical. Identical values can stand only once. The panel holds about 83,000 compounds, 20% with a hit somewhere; the sample as a whole holds those more often.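 Single-concentration screen, 48 h exposure, 96-well plates. Endpoint: percent growth. Below 10 = active.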 Calls of active or inactive are those of the source.
Legend:
Test in all cases: NCI-60 one-dose screen, 48 h (100 = growth as untreated, 0 = no growth, -100 = all killed)
Conditions in all cases: 10 µM unless noted
SK-MEL-2 melanoma = tested on: SK-MEL-2 melanoma
EKVX NSCLC = tested on: EKVX NSCLC
SN12C renal = tested on: SN12C renal
UO-31 renal = tested on: UO-31 renal
TK-10 renal = tested on: TK-10 renal
ACHN renal = tested on: ACHN renal
CAKI-1 renal = tested on: CAKI-1 renal
A498 renal = tested on: A498 renal
CCRF-CEM leukemia = tested on: CCRF-CEM leukemia
MOLT-4 leukemia = tested on: MOLT-4 leukemia
SR leukemia = tested on: SR leukemia
RPMI-8226 leukemia = tested on: RPMI-8226 leukemia
OVCAR-8 ovarian = tested on: OVCAR-8 ovarian
OVCAR-5 ovarian = tested on: OVCAR-5 ovarian
OVCAR-4 ovarian = tested on: OVCAR-4 ovarian
SK-OV-3 ovarian = tested on: SK-OV-3 ovarian
IGROV1 ovarian = tested on: IGROV1 ovarian
OVCAR-3 ovarian = tested on: OVCAR-3 ovarian
HS 578T breast = tested on: HS 578T breast
NCI/ADR-RES ovarian = tested on: NCI/ADR-RES ovarian

Measured: growth

C=C(c1ccc(C(=O)O)cc1)c1cc2c(cc1C)C(C)(C)CCC2(C)C
inactive: SK-MEL-2 melanoma 47.7% and 56.2% | EKVX NSCLC 57.5% and 56.7% | SN12C renal 87.5% and 77.5% | UO-31 renal 71.3% and 66.9% | TK-10 renal 89.8% | ACHN renal 74.1% and 57.5% | CAKI-1 renal 70.4% and 82.1% | A498 renal 133% and 110% | CCRF-CEM leukemia 60.4% and 90% | MOLT-4 leukemia 71.2% and 79.4% | SR leukemia 46.1% and 84.9% | OVCAR-8 ovarian 77% and 80.6% | OVCAR-5 ovarian 91% and 79.7% | OVCAR-4 ovarian 95.4% and 86.9% | SK-OV-3 ovarian 88.7% and 77.8% | IGROV1 ovarian 98.9% and 79.8% | OVCAR-3 ovarian 88.8% and 82.6% | HS 578T breast 126% and 68.1% | NCI/ADR-RES ovarian 71.9% and 72.9%
2.66% (active) and 61% (inactive): RPMI-8226 leukemia

Cc1nonc1-c1ccc2c(c1)OCO2
inactive: SK-MEL-2 melanoma 113% and 100% | EKVX NSCLC 90% and 104% | SN12C renal 109% and 103% | UO-31 renal 95.2% and 96.6% | TK-10 renal 105% and 121% | ACHN renal 109% and 107% | CAKI-1 renal 82.2% and 103% | A498 renal 166% | CCRF-CEM leukemia 86.9% and 94.1% | MOLT-4 leukemia 94.8% | SR leukemia 104% | RPMI-8226 leukemia 94.1% and 91.7% | OVCAR-8 ovarian 98.2% and 96.7% | OVCAR-5 ovarian 111% and 121% | OVCAR-4 ovarian 108% and 97.2% | SK-OV-3 ovarian 97.3% and 107% | IGROV1 ovarian 108% and 116% | OVCAR-3 ovarian 101% and 105% | HS 578T breast 107% and 145% | NCI/ADR-RES ovarian 97.7%

C[C@]12CCc3c(ccc4cc(O)ccc34)[C@@H]1C[C@H](O)[C@@H]2O
inactive: SK-MEL-2 melanoma 125% | EKVX NSCLC 74.7% | SN12C renal 93% | UO-31 renal 85.3% | TK-10 renal 110% | ACHN renal 98% | CAKI-1 renal 77.5% | A498 renal 73% | CCRF-CEM leukemia 84.7% | MOLT-4 leukemia 102% | SR leukemia 110% | RPMI-8226 leukemia 97.1% | OVCAR-8 ovarian 94% | OVCAR-5 ovarian 104% | OVCAR-4 ovarian 106% | SK-OV-3 ovarian 106% | IGROV1 ovarian 103% | OVCAR-3 ovarian 96.7% | HS 578T breast 84.9% | NCI/ADR-RES ovarian 96%

CC(C)=CCc1cc(O)c(O)c2oc3cc(O)cc(O)c3c(=O)c12
inactive: SK-MEL-2 melanoma 97.3% | EKVX NSCLC 78.2% | SN12C renal 58.4% | UO-31 renal 45.9% | TK-10 renal 46.7% | ACHN renal 41.5% | CAKI-1 renal 36.7% | A498 renal 101% | CCRF-CEM leukemia 29.5% | MOLT-4 leukemia 31.9% | SR leukemia 25.9% | RPMI-8226 leukemia 48.2% | OVCAR-8 ovarian 51.1% | OVCAR-5 ovarian 75% | OVCAR-4 ovarian 62.5% | SK-OV-3 ovarian 65.7% | IGROV1 ovarian 55% | OVCAR-3 ovarian 67.4% | HS 578T breast 92.2% | NCI/ADR-RES ovarian 28.2%

CCCN1C(=O)/C(=c2\sc3n(c2=O)C2C(NN=3)N(CC)C(=O)N2CC)c2ccccc21 (stereo not given)
active: A498 renal 5.22% | OVCAR-8 ovarian 7.65% | NCI/ADR-RES ovarian 0.109%
inactive: SK-MEL-2 melanoma 55% | EKVX NSCLC 52.4% | SN12C renal 23.1% | UO-31 renal 33.6% | TK-10 renal 73.9% | ACHN renal 33.1% | CAKI-1 renal 33.8% | CCRF-CEM leukemia 13.6% | MOLT-4 leukemia 19.1% | SR leukemia 17% | RPMI-8226 leukemia 21.9% | OVCAR-5 ovarian 27.5% | OVCAR-4 ovarian 48.8% | SK-OV-3 ovarian 43.7% | IGROV1 ovarian 16% | OVCAR-3 ovarian 12.4% | HS 578T breast 16.8%

ON=C1CCCCCCCC1
inactive: SK-MEL-2 melanoma 94.9% and 100% | EKVX NSCLC 108% | SN12C renal 97.2% and 102% | UO-31 renal 79.9% and 85.4% | TK-10 renal 100% | ACHN renal 98.6% and 105% | CAKI-1 renal 105% and 99.8% | A498 renal 102% and 105% | CCRF-CEM leukemia 107% and 101% | MOLT-4 leukemia 101% and 96.2% | SR leukemia 90.9% and 97.5% | RPMI-8226 leukemia 103% and 102% | OVCAR-8 ovarian 102% and 107% | OVCAR-5 ovarian 103% and 105% | OVCAR-4 ovarian 115% and 113% | SK-OV-3 ovarian 100% and 103% | IGROV1 ovarian 113% and 111% | OVCAR-3 ovarian 111% | HS 578T breast 107% and 108% | NCI/ADR-RES ovarian 103% and 105%

[Cu+].[NH-][C@H]1C[N-]C(=O)[C@H]([C@H]2CCN=C(N)N2)[N-]C(=O)/C(=C\NC(N)=O)[N-]C(=O)[C@H](CNC(=O)C[C@@H](N)CCCN)[N-]C(=O)[C@H](CO)[N-]C1=O
inactive: SK-MEL-2 melanoma 108% | EKVX NSCLC 109% | SN12C renal 103% | UO-31 renal 86.8% | TK-10 renal 98.1% | ACHN renal 108% | CAKI-1 renal 87.8% | A498 renal 85.7% | CCRF-CEM leukemia 99.9% | MOLT-4 leukemia 102% | SR leukemia 96.1% | RPMI-8226 leukemia 103% | OVCAR-8 ovarian 106% | OVCAR-5 ovarian 113% | OVCAR-4 ovarian 99.9% | SK-OV-3 ovarian 71.3% | IGROV1 ovarian 109% | OVCAR-3 ovarian 104% | HS 578T breast 97% | NCI/ADR-RES ovarian 103%

C=C(CNCCO)[C@@H]1CC[C@]2(CO)CC[C@]3(C)[C@H](CC[C@@H]4[C@@]5(C)CCC(NCCc6ccc(O)cc6)C(C)(C)[C@@H]5CC[C@]43C)[C@@H]12 (stereo not given in full)
active: SK-MEL-2 melanoma -84.1% | EKVX NSCLC -75.3% | SN12C renal -73.7% | UO-31 renal -95.4% | TK-10 renal -89.4% | ACHN renal -96.6% | CAKI-1 renal -85.8% | A498 renal -87.5% | CCRF-CEM leukemia -28.5% | MOLT-4 leukemia -30.3% | SR leukemia -50.6% | RPMI-8226 leukemia -51.3% | OVCAR-8 ovarian -76.8% | OVCAR-5 ovarian 0.392% | OVCAR-4 ovarian -27.1% | SK-OV-3 ovarian -73.2% | IGROV1 ovarian -61.5% | OVCAR-3 ovarian -64.3% | HS 578T breast -55.9%
inactive: NCI/ADR-RES ovarian 33.4%

O=[N+]([O-])c1ccc2[nH]c3nccc(NCc4cccc(Cl)c4)c3c2c1
active: OVCAR-4 ovarian -35%
inactive: SK-MEL-2 melanoma 93% | EKVX NSCLC 50.8% | SN12C renal 86.5% | UO-31 renal 87.2% | TK-10 renal 72.8% | ACHN renal 68.2% | CAKI-1 renal 60.2% | A498 renal 71.4% | CCRF-CEM leukemia 79.6% | MOLT-4 leukemia 75.9% | SR leukemia 50.5% | RPMI-8226 leukemia 82.9% | OVCAR-8 ovarian 37.5% | OVCAR-5 ovarian 86.3% | SK-OV-3 ovarian 91.9% | IGROV1 ovarian 93.1% | OVCAR-3 ovarian 49.8% | HS 578T breast 17.5% | NCI/ADR-RES ovarian 64.4%

CCOC(=O)N(O)c1ccc(/C=C/c2ccccc2)cc1
active: TK-10 renal 4.6% | A498 renal -67.4% and -83.1% | IGROV1 ovarian 8.91% and 1.54%
18.9% (inactive) and 3.82% (active): OVCAR-5 ovarian
inactive: SK-MEL-2 melanoma 66.5% and 53.1% | EKVX NSCLC 91.8% | SN12C renal 66.3% and 62.6% | UO-31 renal 56.2% and 57.4% | ACHN renal 76.2% and 70.3% | CAKI-1 renal 51.7% and 81.4% | CCRF-CEM leukemia 55.2% and 63% | MOLT-4 leukemia 59.4% and 60.9% | SR leukemia 66.7% | RPMI-8226 leukemia 62.2% and 49.3% | OVCAR-8 ovarian 76.7% and 37.1% | OVCAR-4 ovarian 55.8% and 43.5% | SK-OV-3 ovarian 94.1% and 92.6% | OVCAR-3 ovarian 34% and 28% | HS 578T breast 94.4% and 112% | NCI/ADR-RES ovarian 74.7% and 63.2%

From PubChem BioAssay (NCI)
